smiles,measurement,setting,value
Cc1c(Cn2c(C)c(C)n3c(=O)cc(N4CCOCC4)nc23)cccc1C(F)(F)F [GSK2328680],Kinases covered,PIK3CB,PIK3CB
CC(C)N1CCN(Cc2cnc(-c3cc(-c4cccc5[nH]ccc45)cc4[nH]ncc34)o2)CC1 [GSK2269557],Kinases covered,PIK3CD,PIK3CD
CNS(=O)(=O)c1ccc(N(C)C)c(Nc2ncnc3cc(OC)c(OC)cc23)c1 [GSK114],Kinases covered,PDGFRB,PDGFRB
CC(C)C(=O)N[C@@H]1CCN(C(=O)Nc2nc3c(s2)-c2nc(-c4ccccc4Cl)ncc2CC3)C1 [BI00047804],Kinases covered,PIK3CG,PIK3CG
O=C(Nc1ccccc1)Nc1cccc(Oc2ccc3nccn3n2)c1 [TPKI-39],Kinases covered,PDGFRB,PDGFRB
CN(C)C(=O)/C(C#N)=C/c1ccc(-c2nc3cnc4[nH]ccc4c3n2C2CCCCC2)o1 [FM-381],Kinases covered,PIK3C2G,PIK3C2G
COc1ncc(-c2cc(-c3ncc(CN4C[C@@H](C)O[C@@H](C)C4)o3)c3cn[nH]c3c2)cc1NS(C)(=O)=O [GSK2292767],Kinases covered,PIK3CD,PIK3CD
CC(C)N1CC(=O)N(C)c2cnc(Nc3cccc(S(=O)(=O)CCN4CCOCC4)c3)nc21 [BI00009348],Kinases covered,PIK3CG,PIK3CG
COc1ccc(-c2cc3c(C)nc(N)nc3n([C@H]3CC[C@H](O)CC3)c2=O)cn1 [PFE-PKIS 40],Kinases covered,PI4KB,PI4KB
same,Kinases covered,PIK3C2B,PIK3C2B
same,Kinases covered,PIK3C2G,PIK3C2G
same,Kinases covered,PIK3CB,PIK3CB
same,Kinases covered,PIK3CD,PIK3CD
same,Kinases covered,PIK3CG,PIK3CG
Cn1ccc2ncnc(Oc3ccc(NC(=O)Nc4ccccc4)cc3)c21 [TPKI-69],Kinases covered,PDGFRB,PDGFRB
NS(=O)(=O)c1cccc(-c2ccc3nccc(-c4cccc(S(N)(=O)=O)c4)c3c2)c1 [GW867253],Kinases covered,PI4KB,PI4KB
same,Kinases covered,PIK3CG,PIK3CG
CC[C@@H]1CO[C@H](C(=O)Nc2ccccc2)CN1c1cc(-c2ccc3c(N)n[nH]c3c2)nc(NC)n1 [GSK2376236],Kinases covered,PDPK1,PDPK1
COc1cc2c(cc1OC)C(=C(Nc1ccccc1)c1cccc(CN)c1)C(=O)N2 [BIBF0846CL],Kinases covered,PDGFRB,PDGFRB
COc1cc2ncn(-c3cc(O[C@H](C)c4ccccc4Cl)c(C(N)=O)s3)c2cc1OC [GSK237701A],Kinases covered,PDGFRB,PDGFRB
COc1ccc(-c2cc3c(C)nc(N)nc3n([C@H]3CC[C@H](OCCO)CC3)c2=O)cn1 [PFE-PKIS 29],Kinases covered,PI4KB,PI4KB
same,Kinases covered,PIK3C2B,PIK3C2B
same,Kinases covered,PIK3C2G,PIK3C2G
same,Kinases covered,PIK3CB,PIK3CB
same,Kinases covered,PIK3CD,PIK3CD
Cc1c(Cn2c(C)nn3c(=O)cc(N4CCO[C@H](C)C4)nc23)cccc1C(F)(F)F [GSK2373690],Kinases covered,PIK3CB,PIK3CB
same,Kinases covered,PIK3CG,PIK3CG
CNc1nc(-c2ccc3c(N)n[nH]c3c2)cc(N2C[C@@H](C(=O)Nc3ccccc3)CC[C@H]2C)n1 [GSK2298859],Kinases covered,PDPK1,PDPK1
Cc1ccc(NC(=O)Nc2ccccc2F)cc1-c1ccc(C(=O)Nc2ccncc2)cc1 [GSK1398477],Kinases covered,PDGFRB,PDGFRB
FC1=CC(C3=NC2=CC(OC)=C(OC)C=C2C(N[C@H]4[C@H]([C@](C)(O)C)CNC4)=N3)=C(O)C=C1.Cl.Cl [CCT241533],Kinases covered,PHK,PHK
Cc1nnc(-c2ccc3occ(-c4ccc(S(C)=O)cc4)c3c2)[nH]1 (stereo not drawn) [TPKI-85],Kinases covered,PIK3C3,PIK3C3
O=c1cc(N2CCOCC2)nc2n(Cc3ccccc3F)ccn12 [GSK2297428],Kinases covered,PIK3C3,PIK3C3
Cc1c(Cn2ccn3c(=O)nc(N4CCOCC4)cc23)cccc1C(F)(F)F [GSK2336394],Kinases covered,PIK3CB,PIK3CB

# From PMC7826789 (International Journal of Molecular Sciences, 2021)
